Experimental data taken from the supplement of paper PMC6897291.

Key:
RIVA [1] = experiment: growth inhibition by drug plus 177Lu-lilotomab satetraxetan (1 - RLU/untreated control) (fraction); higher = stronger inhibition; details: 177Lu-lilotomab satetraxetan 0.5 ug/ml
Method in brief: (§1)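 With or without 18 h pretreatment by a radiolabelled anti-CD37 antibody conjugate (~600 MBq/mg; 0.5 µg/ml RIVA, 1 µg/ml U-2932), RIVA and U-2932 cells were washed and plated at 3,000 cells/well. Pre-printed compound doses were 10/100 nM for RIVA and 10/1,000 nM for U-2932. Growth inhibition uses RealTime-Glo RLU relative to the untreated no-drug wells. The calculation is 1 − RLU/mean of 48 such wells per plate, with reads daily from day 3 after 1 h at 37°C.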

U-2932 [2] = experiment: growth inhibition by drug alone (1 - RLU/untreated control) (fraction); higher = stronger inhibition; details: 177Lu-lilotomab satetraxetan 0 ug/ml
Method in brief: as §1

RIVA [3] = experiment: as above; details: 177Lu-lilotomab satetraxetan 0 ug/ml
Method in brief: as §1

U-2932 [4] = experiment: growth inhibition by drug plus 177Lu-lilotomab satetraxetan (1 - RLU/untreated control) (fraction); higher = stronger inhibition; details: 177Lu-lilotomab satetraxetan 1 ug/ml
Method in brief: as §1

Row | SMILES | growth inhibition by drug plus 177Lu-lilotomab satetraxetan (RIVA [1]; 100 nM, time (day): 5) | growth inhibition by drug plus 177Lu-lilotomab satetraxetan (RIVA [1]; 100 nM, time (day): 6) | growth inhibition by drug alone (U-2932 [2]; 10 nM, time (day): 3) | growth inhibition by drug alone (U-2932 [2]; 10 nM, time (day): 4) | growth inhibition by drug alone (U-2932 [2]; 10 nM, time (day): 5) | growth inhibition by drug alone (U-2932 [2]; 10 nM, time (day): 6) | growth inhibition by drug alone (U-2932 [2]; 1000 nM, time (day): 3) | growth inhibition by drug alone (U-2932 [2]; 1000 nM, time (day): 4) | growth inhibition by drug alone (U-2932 [2]; 1000 nM, time (day): 5) | growth inhibition by drug alone (U-2932 [2]; 1000 nM, time (day): 6) | growth inhibition by drug alone (RIVA [3]; 10 nM, time (day): 3) | growth inhibition by drug alone (RIVA [3]; 10 nM, time (day): 4) | growth inhibition by drug alone (RIVA [3]; 10 nM, time (day): 5) | growth inhibition by drug alone (RIVA [3]; 10 nM, time (day): 6) | growth inhibition by drug alone (RIVA [3]; 100 nM, time (day): 3) | growth inhibition by drug alone (RIVA [3]; 100 nM, time (day): 4) | growth inhibition by drug alone (RIVA [3]; 100 nM, time (day): 5) | growth inhibition by drug alone (RIVA [3]; 100 nM, time (day): 6) | growth inhibition by drug plus 177Lu-lilotomab satetraxetan (U-2932 [4]; 10 nM, time (day): 3) | growth inhibition by drug plus 177Lu-lilotomab satetraxetan (U-2932 [4]; 10 nM, time (day): 4) | growth inhibition by drug plus 177Lu-lilotomab satetraxetan (U-2932 [4]; 10 nM, time (day): 5) | growth inhibition by drug plus 177Lu-lilotomab satetraxetan (U-2932 [4]; 10 nM, time (day): 6) | growth inhibition by drug plus 177Lu-lilotomab satetraxetan (U-2932 [4]; 1000 nM, time (day): 3) | growth inhibition by drug plus 177Lu-lilotomab satetraxetan (U-2932 [4]; 1000 nM, time (day): 4) | growth inhibition by drug plus 177Lu-lilotomab satetraxetan (U-2932 [4]; 1000 nM, time (day): 5) | growth inhibition by drug plus 177Lu-lilotomab satetraxetan (U-2932 [4]; 1000 nM, time (day): 6) | growth inhibition by drug plus 177Lu-lilotomab satetraxetan (RIVA [1]; 10 nM, time (day): 3) | growth inhibition by drug plus 177Lu-lilotomab satetraxetan (RIVA [1]; 10 nM, time (day): 4) | growth inhibition by drug plus 177Lu-lilotomab satetraxetan (RIVA [1]; 10 nM, time (day): 5) | growth inhibition by drug plus 177Lu-lilotomab satetraxetan (RIVA [1]; 10 nM, time (day): 6) | growth inhibition by drug plus 177Lu-lilotomab satetraxetan (RIVA [1]; 100 nM, time (day): 3) | growth inhibition by drug plus 177Lu-lilotomab satetraxetan (RIVA [1]; 100 nM, time (day): 4)
1 | CCOc1cc2ncc(C#N)c(Nc3ccc(OCc4ccccn4)c(Cl)c3)c2cc1NC(=O)/C=C/CN(C)C [Neratinib (HKI-272)] | 0.425 | 0.419 | – | – | – | – | – | – | – | – | – | – | – | – | – | – | – | – | – | – | – | – | – | – | – | – | – | – | – | – | – | –
2 | C[C@]1(c2nc3c(C(N)=O)cccc3[nH]2)CCCN1 [ABT-888 (Veliparib)] | 0.442 | 0.427 | -0.0659 | -0.0358 | -0.0424 | 0.0616 | -0.0937 | -0.0475 | -0.078 | -0.068 | -0.145 | -0.176 | -0.216 | -0.314 | -0.198 | -0.238 | -0.247 | -0.287 | -0.0353 | -0.0127 | 0.0158 | 0.166 | -0.0568 | 0.0163 | 0.019 | 0.0852 | 0.338 | 0.488 | 0.516 | 0.518 | 0.307 | 0.418
3 | Nc1[nH]nc2nnc(-c3c(-c4ccccc4)nn4ccccc34)cc12 | 0.493 | 0.495 | 0.0936 | 0.109 | 0.0192 | -0.0741 | 0.0442 | 0.0356 | -0.0414 | -0.0395 | 0.0237 | 0.104 | 0.0531 | -0.13 | -0.0641 | 0.0167 | 0.00135 | -0.0876 | 0.135 | 0.17 | 0.238 | 0.275 | 0.0922 | 0.143 | 0.19 | 0.259 | 0.592 | 0.635 | 0.657 | 0.652 | 0.357 | 0.48
4 | O=C(O)C(=O)O.[NH-]C1CCCCC1[NH-].[Pt+2] (stereo not drawn) [Oxaliplatin (Eloxatin)] | – | – | 0.138 | 0.113 | -0.0491 | -0.0738 | 0.613 | 0.565 | 0.489 | 0.46 | 0.335 | 0.288 | 0.293 | 0.22 | -0.171 | -0.0865 | -0.121 | -0.155 | 0.123 | 0.163 | 0.223 | 0.284 | 0.675 | 0.638 | 0.604 | 0.608 | – | – | – | – | – | –
5 | C[C@]12CC[C@H](O)CC1=CC[C@@H]1[C@@H]2CC[C@]2(C)C(c3cccnc3)=CC[C@@H]12 [Abiraterone (CB-7598)] | 0.407 | 0.425 | 0.158 | 0.102 | -0.102 | -0.0433 | 0.0352 | -0.0224 | -0.154 | -0.164 | -0.0346 | -0.0301 | -0.224 | -0.618 | -0.373 | -0.274 | -0.381 | -0.72 | 0.0329 | 0.0754 | 0.164 | 0.196 | -0.00601 | 0.0151 | 0.0665 | 0.163 | 0.487 | 0.574 | 0.591 | 0.595 | 0.305 | 0.41
6 | CN(c1ncccc1CNc1nc(Nc2ccc3c(c2)CC(=O)N3)ncc1C(F)(F)F)S(C)(=O)=O | – | – | 0.161 | 0.0909 | 0.0358 | -0.183 | 0.299 | 0.457 | 0.571 | 0.694 | -0.0233 | 0.0431 | -0.0513 | -0.296 | -0.0725 | 0.0108 | 0.00901 | -0.0367 | 0.066 | 0.111 | 0.2 | 0.224 | 0.23 | 0.336 | 0.426 | 0.546 | – | – | – | – | – | –
7 | O=C1c2ccccc2C(=O)c2c(NCCc3ccc(O)cc3)ccc(NCCc3ccc(O)cc3)c21 | 0.433 | 0.44 | -0.0815 | -0.112 | -0.157 | -0.425 | -0.127 | -0.129 | -0.138 | -0.403 | -0.237 | -0.358 | -0.539 | -0.808 | -0.77 | -0.807 | -0.893 | -1.08 | -0.127 | -0.0794 | -0.054 | -0.0701 | -0.11 | -0.0952 | -0.0582 | 0.044 | 0.317 | 0.429 | 0.456 | 0.479 | 0.329 | 0.437
